“And” between values parts separate entries of the source, which are not always exact repeats. Equal values may be shown once.

This note sets out measurements from PubChem BioAssay (NCATS).

Assay [1] is described as follows: qHTS profiling of the MIPE4 collection as inhibitors of Plasmodium falciparum (3D7) proliferation (AID 743344).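 Also: scaled between DMSO vehicle wells and 0.29 µM artemisinin as full inhibition.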 The note with it: P. falciparum 3D7 in erythrocytes, SYBR Green DNA fluorescence, 72 h; at 28.5 µM unless noted. In short, it runs like this:
(§1)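 Erythrocytes infected with P. falciparum (0.3% parasitemia, 2.5% hematocrit) incubated with compounds 72 h at 37 C, 5% CO2. Lysis with saponin/Triton buffer containing SYBR Green I, overnight at room temperature in the dark; DNA fluorescence (485/535 nm) normalised to 0.29 uM artemisinin and DMSO.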

Assay [2] in a line: qHTS profiling of the MIPE4 collection as inhibitors of Plasmodium falciparum (DD2) proliferation (AID 743345). To be noted: P. falciparum Dd2 in erythrocytes, SYBR Green DNA, 72 h; at 28.5 µM unless noted. In short, it runs like this:
as §1
A general note: Quantitative high-throughput screening tests each substance at several concentrations.

A short description of assay [3]: qHTS profiling of the MIPE4 collection as inhibitors of Plasmodium falciparum (DD2) proliferation (Rep 2) (AID 743346). To be noted: P. falciparum Dd2 in erythrocytes, SYBR Green DNA, 72 h; at 28.5 µM unless noted. In short, it runs like this: as §1
A short description of assay [4]: qHTS profiling of the MIPE4 collection as inhibitors of Plasmodium falciparum (HB3) proliferation (AID 743347).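 Also: plate controls were DMSO vehicle wells for no effect and artemisinin wells for full effect.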 The note with it: P. falciparum HB3 in erythrocytes, SYBR Green DNA, 72 h; at 28.5 µM unless noted. In short, it runs like this: as §1
Assay [5] is described as follows: High-throughput drug toxicity screening in the BPDCN cell line Gen2.2 (AID 1224824).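 Also: cells exposed to compounds for 48 h before reading.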 To be noted: Gen2.2 BPDCN cells; at 45.8 µM (top of the series) unless noted. In short, it runs like this: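 Gen2.2, 500 cells/well, phenol red-free RPMI/10% FBS/Pen-Strep; 48 h cpd, 37 °C/5% CO2; CTG lum, 15 min RT. Norm: DMSO = 100%, bortezomib 9.2 uM final = 0%.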
Assay [6] is described as follows: High-throughput drug toxicity screening in the BPDCN cell line Cal-1 (AID 1224825). To be noted: Cal-1 BPDCN cell viability, qHTS; at 45.8 µM (top of the series) unless noted. In short, it runs like this: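 Cal-1 cells, 500 per well in phenol-red-free RPMI with 10% FBS, exposed to compounds for 48 hours at 37C, 5% CO2. Viability read by CellTiter-Glo luminescence; percent activity normalized to DMSO (100%) and 9.2 uM bortezomib final (0%).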

Assay [7] is described as follows: qHTS profiling for inhibitors of Plasmodium falciparum (3D7) proliferation (AID 743322).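 Also: infected erythrocytes exposed to compound for 72 h before lysis; 100% = DMSO vehicle wells and 0% = 0.29 µM artemisinin.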 The note with it: P. falciparum 3D7 proliferation; at 28.7 µM (top of the series). An outline of the steps:
as §1

The nature of assay [8]: qHTS profiling for inhibitors of Plasmodium falciparum (DD2) proliferation (AID 743323). To be noted: lower = more inhibition; at 28.7 µM (top of the series). An outline of the steps: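 SYBR Green fluorescence (ex 485, em 535 nm) of lysed cultures gives parasite DNA content; wells normalized to artemisinin (0.29 uM) and DMSO controls. Infected red cells: 0.3% parasitemia, 2.5% hematocrit, 72 h, 37 C.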

The compound `OCCCNc1cc(-c2ccnc(Nc3cccc(Cl)c3)n2)ccn1` returned a parasite growth, % of DMSO control in assay [1] of 5.7%. In addition, the parasite growth remaining, % of DMSO control (lower = more inhibition) in assay [2] stood at 10.1%. The same compound gave a parasite growth, % of control (lower = inhibition) in assay [3] of 19.1%. The growth, % of control in assay [4] was 6.21%. Further, in assay [5], the cell viability, % of control (lower = more cytotoxic) amounted to 4.08%. In addition, in assay [6], the viability (% of control) was determined as 2.53%.

Regarding `CS(=O)(=O)c1ccc(-c2cnc(N)c(C(=O)Nc3ccccc3)n2)cc1`, the parasite growth, % of DMSO control in assay [1] amounted to 7.85%. Also, the parasite growth remaining, % of DMSO control (lower = more inhibition) in assay [2] was 9.88%. This compound displayed a parasite growth, % of control (lower = inhibition) in assay [3] of 7.67%. This compound also had a growth, % of control in assay [4] of 2.44%. The cell viability, % of control (lower = more cytotoxic) in assay [5] is 99.6%. The viability (% of control) in assay [6] is 41.5%.

In turn, `Nc1cccc(-c2cc3c(Oc4cccc(O)c4)ncnc3[nH]2)c1` registered a parasite growth, % of DMSO control in assay [1] of 33.1%. The parasite growth remaining, % of DMSO control (lower = more inhibition) in assay [2] turned out to be 86%. The same compound gave a parasite growth, % of control (lower = inhibition) in assay [3] of 52.9%. This compound also displayed a growth, % of control in assay [4] of 43.2%. The cell viability, % of control (lower = more cytotoxic) in assay [5] was found to be 115%. Moreover, in assay [6], the viability (% of control) is 9.2%.

`COC(=O)Nc1nc2ccc(C(=O)c3ccc(F)cc3)cc2[nH]1`: the parasite growth, % of DMSO control in assay [1] is 66.2%. The parasite growth remaining, % of DMSO control (lower = more inhibition) in assay [2] turned out to be 96.2%. Also, the parasite growth, % of control (lower = inhibition) in assay [3] is 69.2%. In assay [4], this compound registered a growth, % of control of 61.7%. Moreover, the cell viability, % of control (lower = more cytotoxic) in assay [5] amounted to 78.4%. Further, the viability (% of control) in assay [6] worked out at 25%.

As to `COc1cc2c(Oc3ccc(-c4cnc(Nc5ccc(F)cc5)n(C)c4=O)cc3F)ccnc2cc1OCCCN1CCOCC1`, the remaining parasite growth % (stronger effect = lower value) in assay [7] was -2.59%. Moreover, the activity, percent of control in assay [8] was -0.143%. Moreover, the parasite growth remaining, % of DMSO control (lower = more inhibition) in assay [2] is 6.26%. In assay [3], the parasite growth, % of control (lower = inhibition) turned out to be 17%. The compound also showed a growth, % of control in assay [4] of 9.39%. Moreover, the cell viability, % of control (lower = more cytotoxic) in assay [5] came out at 5.93%. Moreover, the viability (% of control) in assay [6] came out at 0.783%.

As for `CCn1cc(-c2ccnc3[nH]c(-c4cccc(CN(C)C)c4)cc23)c(-c2ccc(NC(=O)N(C)C)cc2)n1`, the parasite growth, % of DMSO control in assay [1] is 5%. For the same compound, the parasite growth remaining, % of DMSO control (lower = more inhibition) in assay [2] was 8.23%. The parasite growth, % of control (lower = inhibition) in assay [3] was determined as 9.35%. For the same compound, the cell viability, % of control (lower = more cytotoxic) in assay [5] came to 3.65%. Further, in assay [6], the viability (% of control) is 2.71%.

As to `COc1c(N2C[C@@H]3CCCN[C@H]3C2)c(F)cc2c(=O)c(C(=O)O)cn(C3CC3)c12`, the parasite growth, % of DMSO control in assay [1] is 53.9% and 70.8%. The parasite growth remaining, % of DMSO control (lower = more inhibition) in assay [2] was found to be 76.4%. The cell viability, % of control (lower = more cytotoxic) in assay [5] stood at 73.3%. Further, the viability (% of control) in assay [6] was determined as 71.9%.

`CCn1nnc2c(N3CCOCC3)nc(-c3ccc(NC(=O)Nc4ccc(C(=O)N5CCN(C)CC5)cc4)cc3)nc21`: the parasite growth, % of DMSO control in assay [1] came to 6.79%. For the same compound, the parasite growth remaining, % of DMSO control (lower = more inhibition) in assay [2] worked out at 6.26%. The compound further returned a parasite growth, % of control (lower = inhibition) in assay [3] of 13.6%. Besides, in assay [4], the growth, % of control is 5.28%. Also, the cell viability, % of control (lower = more cytotoxic) in assay [5] worked out at 28.1%. In assay [6], the viability (% of control) was 26.6%.

As to `O=c1[nH]c(=O)n(C2CCCO2)cc1F` (configuration not stated), in assay [1], the parasite growth, % of DMSO control was found to be 404% [at 57.5 µM]. For the same compound, the parasite growth remaining, % of DMSO control (lower = more inhibition) in assay [2] is 99.7% [at 57.5 µM]. The compound further yielded a growth, % of control in assay [4] of 412% [at 57.5 µM]. Moreover, the cell viability, % of control (lower = more cytotoxic) in assay [5] is 130% [at 92.2 µM]. Besides, the viability (% of control) in assay [6] was 116% [at 92.2 µM].

Regarding `CC(O)C1C(=O)N2C(C(=O)O)=C(SC3CNC(C(=O)N(C)C)C3)C(C)C12` (configuration not stated), the parasite growth, % of DMSO control in assay [1] turned out to be 87.4%. This compound came in with a parasite growth remaining, % of DMSO control (lower = more inhibition) in assay [2] of 93.4%. Moreover, the growth, % of control in assay [4] came out at 75.4%. Also, the cell viability, % of control (lower = more cytotoxic) in assay [5] is 120%. Further, the viability (% of control) in assay [6] came to 98.9%.

Turning to `CC1(C)O[C@@H]2C[C@@H]3[C@H]4C[C@@H](F)C5=CC(=O)C=C[C@]5(C)[C@@]4(F)[C@@H](O)C[C@]3(C)[C@]2(C(=O)CO)O1`, in assay [1], the parasite growth, % of DMSO control amounted to 53.6%. For the same compound, the parasite growth remaining, % of DMSO control (lower = more inhibition) in assay [2] was 97%. Moreover, the parasite growth, % of control (lower = inhibition) in assay [3] was determined as 53.7%. The growth, % of control in assay [4] was found to be 76%. Moreover, the cell viability, % of control (lower = more cytotoxic) in assay [5] turned out to be 45.3%. For the same compound, the viability (% of control) in assay [6] came out at 54.5%.

In assay [1], `O=C(Nc1cn[nH]c1-c1nc2ccc(CN3CCOCC3)cc2[nH]1)NC1CC1` came in with a parasite growth, % of DMSO control of 5.31%. Also, in assay [3], the parasite growth, % of control (lower = inhibition) was found to be 8.07%. Besides, the cell viability, % of control (lower = more cytotoxic) in assay [5] came to 4.46%. In addition, the viability (% of control) in assay [6] came to 3.55%.

In assay [1], `COc1ccc(F)c(F)c1C(=O)c1cnc(NC2CCN(S(C)(=O)=O)CC2)nc1N` yielded a parasite growth, % of DMSO control of 27.7%. Moreover, in assay [2], the parasite growth remaining, % of DMSO control (lower = more inhibition) was 60.1%. For the same compound, the parasite growth, % of control (lower = inhibition) in assay [3] was determined as 26%. Besides, the growth, % of control in assay [4] stood at 37.7%. In assay [5], the cell viability, % of control (lower = more cytotoxic) worked out at 2.27%. In assay [6], the viability (% of control) was determined as 2%.
